Bioassay records from PubChem.
BAZ2B inh – inhibitors of human BAZ2B bromodomain; Potency, µM (highest dose often 114 µM), usual class: inhibitors; hit rate 4.4% among 360,000; AID 504333; AlphaScreen BAZ2B-H3K14Ac peptide displacement; note: nearly all actives have a fitted effect of over 60% in size
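AlphaScreen displacement: compounds (up to 110uM) incubated 30 min at room temperature with a preformed 50 nM BAZ2B/50 nM biotinylated H3K14Ac peptide complex in PBS pH 7.4 with Tween-20. Donor and acceptor beads at 10 ug/mL final added, 20 min light-protected before reading.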
PI5P4Ka inh – inhibitors of human PI5P4K alpha; AID 652105; hit rate 1.2% among 330,000; PI5P4Kalpha enzyme, ADP-Glo luminescence, 60 min; active compounds read low; max response, %; active = max response of -50% or lower; inconclusive = between -30% and -50%; inactive = -30% or higher; note: value at the top dose of about 77 µM
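Reactions run in 0.038 M HEPES pH 7.4, 0.28 mM EGTA, 0.1% CHAPS and 5% DMSO, with PI5P4Kalpha, substrate, compound and 5 microM ATP final, one hour at room temperature. Readout is ADP-Glo luminescence.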
PLK1 PBD block – inhibitors of human PLK1 polo-box domain binding; P53350; hit rate 2.8% among 360,000; Potency, µM, most hits filed as inhibitors; AID 720504; Plk1 PBD binding of FITC phosphopeptide, fluorescence polarization; note: series mostly up to about 57 µM; nearly all actives have a fitted effect of over 65% in size
Target sequence (P53350 whole entry, looked up, the tested form may be a part): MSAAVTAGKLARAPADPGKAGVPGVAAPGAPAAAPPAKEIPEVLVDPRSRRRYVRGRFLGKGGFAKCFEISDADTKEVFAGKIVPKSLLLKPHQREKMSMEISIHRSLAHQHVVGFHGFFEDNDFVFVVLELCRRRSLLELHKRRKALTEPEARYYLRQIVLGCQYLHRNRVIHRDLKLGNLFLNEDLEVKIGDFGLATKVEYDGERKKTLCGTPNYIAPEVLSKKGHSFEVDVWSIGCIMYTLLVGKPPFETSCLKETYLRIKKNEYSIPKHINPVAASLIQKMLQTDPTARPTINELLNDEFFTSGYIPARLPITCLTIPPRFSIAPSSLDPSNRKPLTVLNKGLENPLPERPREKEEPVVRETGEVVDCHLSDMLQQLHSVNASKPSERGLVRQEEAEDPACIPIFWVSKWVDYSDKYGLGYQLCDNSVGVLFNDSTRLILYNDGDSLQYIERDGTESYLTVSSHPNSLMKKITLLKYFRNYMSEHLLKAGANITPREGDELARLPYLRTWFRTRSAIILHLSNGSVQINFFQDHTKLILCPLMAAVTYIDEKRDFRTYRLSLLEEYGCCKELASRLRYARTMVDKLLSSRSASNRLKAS
HP1b binding inh – blocks HP1-beta chromodomain binding to methylated histone tails; P83916; AlphaScreen HP1-beta / biotin-H3K9me3 peptide binding; Potency, µM (doses to about 114 µM), usual class: inhibitors; hit rate 0.56% among 390,000; AID 540317; note: nearly all actives have a fitted effect of over 70% in size
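AlphaScreen: HP1-beta (50 nM) preformed 30 min with biotin-H3(1-18)K9me3 peptide (50 nM) in PBS pH 7.4, 0.01% Tween-20. Compound added for 30 min at RT, then streptavidin donor/nickel chelate acceptor beads (10 ug/mL) for 30 min.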
JMJD2A Tudor – blocks the human JMJD2A Tudor domain. AlphaScreen JMJD2A-Tudor / H3K4me3 peptide binding. Potency, µM (top dose mostly 114 µM), usual class: inhibitors. hit rate 4.4% among 390,000. AID 504339; note: nearly all actives have a fitted effect of over 50% in size
KAT2A inh – blocks human GCN5L2 histone acetyltransferase | Q92830 | GCN5L2 HAT assay, ThioGlo1 CoA-SH fluorescence | Potency, µM (titrated, usually from 58.9 µM), most hits filed as inhibitors | hit rate 0.21% among 390,000 | AID 504327
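GCN5L2 (20 nM) in 50mM HEPES pH 7.5, 0.1mM EDTA, 0.01% Tween-20 preincubated 15 min with compounds at room temperature. Reaction started with H3(1-25) 75uM, acetyl-CoA 70uM, ThioGlo1 50uM; CoA-thiol fluorescence (Ex340/Em540) read at 0 and 20 min.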
A number is an active result; [ ] = dose if it differs, or a comment. In the library only some 7% were active in any assay of this set; here they are far more common. Unless noted, calls come from the whole dose curve; as a rule, active = well fitted curve in the direction sought with a large enough effect; inconclusive = small, poorly fitted or top-dose-only effect, or another doubt; inactive = no such curve, though single readings can be large; an effect the other way counts as inactive or inconclusive.

`COc1ccc(/C=C(\NC(=O)c2ccc(C)cc2)C(=O)Nc2ccc(C(=O)O)cc2)cc1` gave BAZ2B inh inactive, PI5P4Ka inh inactive, PLK1 PBD block inactive, HP1b binding inh inactive, JMJD2A Tudor inactive and KAT2A inh inactive.
Screening CCCOc1cccc(C(=O)Nc2cccc(-c3nc4ncccc4o3)c2C)c1 returned BAZ2B inh inactive, HP1b binding inh inactive, JMJD2A Tudor inactive and KAT2A inh inactive.
Screening CCOC(=O)c1ccc(N/C=C\C(=O)c2cccc(OC)c2)cc1 returned BAZ2B inh inactive, PI5P4Ka inh inactive, PLK1 PBD block inactive, HP1b binding inh inactive, JMJD2A Tudor inactive and KAT2A inh inactive.
For CCC(C(=O)NCc1ccccc1OC)n1nc(C)n2c(cc3sccc32)c1=O (configuration not stated) the results were BAZ2B inh inactive, HP1b binding inh inactive, JMJD2A Tudor inactive and KAT2A inh inactive.
Cn1c(SCC(=O)Nc2ccc(Cl)cc2F)nnc1-c1ccco1 was read as BAZ2B inh inactive, PI5P4Ka inh inactive, PLK1 PBD block inactive, HP1b binding inh inactive, JMJD2A Tudor inactive and KAT2A inh inactive.
`COc1ccc(/C=C/C(=O)Nc2nc(C)cc(C)n2)cc1OC` gave BAZ2B inh inactive, PI5P4Ka inh inactive, PLK1 PBD block 29.9µM, HP1b binding inh inconclusive, JMJD2A Tudor 50.1µM and KAT2A inh inactive.
Screening Cc1ccc(OCCCCN(C)Cc2ccccc2)c(Br)c1 returned BAZ2B inh inactive, PI5P4Ka inh inactive, PLK1 PBD block inactive, HP1b binding inh inconclusive, JMJD2A Tudor inconclusive and KAT2A inh inactive.
CC(C)(C)NC(=O)C(C1CC1)n1c(=O)c(-c2ccco2)nc2ccccc21 (configuration not stated) was read as PI5P4Ka inh -63 and PLK1 PBD block inactive.
Screening Cc1cccc(-c2n[nH]c(=S)n2/N=C/c2ccc(C)o2)c1 returned BAZ2B inh inactive, PI5P4Ka inh inactive, PLK1 PBD block inactive, HP1b binding inh inactive, JMJD2A Tudor 7.9µM and KAT2A inh inactive.
`CCN(CC)c1ccc(N=Cc2ccc([N+](=O)[O-])o2)cc1` gave BAZ2B inh 10µM, PI5P4Ka inh inactive, PLK1 PBD block inactive, HP1b binding inh 22µM, JMJD2A Tudor 40µM and KAT2A inh inactive.
For CCCCn1c(N)c(N(Cc2ccccc2OC)C(=O)C(C)Oc2ccc(Br)cc2)c(=O)[nH]c1=O (configuration not stated) the results were PI5P4Ka inh inactive, PLK1 PBD block inactive, HP1b binding inh inactive and JMJD2A Tudor inactive.
For O=C(c1ccc(Br)cc1)N1CCC(C(=O)N2CCN(c3ccccc3)CC2)CC1 the results were BAZ2B inh inactive, PI5P4Ka inh inactive, PLK1 PBD block inactive, HP1b binding inh inactive, JMJD2A Tudor inactive and KAT2A inh inactive.
Screening CC(=O)NCCC(=O)NCc1ccc(F)cc1 returned BAZ2B inh inactive, PI5P4Ka inh inactive, PLK1 PBD block inactive, HP1b binding inh inactive, JMJD2A Tudor inactive and KAT2A inh inactive.
Screening Cc1nc2cc(-c3ccsc3-n3c(C)ccc3C)[nH]n2c(=O)c1Cl returned BAZ2B inh 50µM, PI5P4Ka inh inconclusive, PLK1 PBD block inactive, HP1b binding inh inactive, JMJD2A Tudor inconclusive and KAT2A inh inconclusive.
CCCOc1ccc(C(=O)Nc2ccc(N3CCOCC3)cc2N2CCOCC2)cc1OCC was read as PI5P4Ka inh inactive and PLK1 PBD block inactive.
`Fc1ccc(NCc2cn3ccccc3n2)cc1` gave BAZ2B inh 50.1µM, PI5P4Ka inh inactive, PLK1 PBD block inactive, HP1b binding inh inactive, JMJD2A Tudor inactive and KAT2A inh inactive.
For COc1ccc(C2Nc3ccccc3C(=O)N2NS(C)(=O)=O)c(OC)c1 (configuration not stated) the results were BAZ2B inh inactive, PI5P4Ka inh inactive, PLK1 PBD block 21µM, HP1b binding inh inactive, JMJD2A Tudor inactive and KAT2A inh inactive.
`Clc1ccc(-n2cccc2CN2CCc3c([nH]c4ccccc34)C2c2ccccn2)nc1` (configuration not stated) gave BAZ2B inh 25µM, PI5P4Ka inh inactive, PLK1 PBD block inactive, HP1b binding inh inactive, JMJD2A Tudor 35µM and KAT2A inh inactive.
`O=C(Oc1ccc([N+](=O)[O-])cc1)C1CC(=O)N(c2ccc3c(c2)OCCO3)C1` (configuration not stated) gave PI5P4Ka inh inactive, PLK1 PBD block inconclusive, HP1b binding inh inactive, JMJD2A Tudor inconclusive and KAT2A inh inactive.
